Measurements from PubChem BioAssay AID1259343 (VanderVen Lab, College of Veterinary Medicine, Cornell …, 2017).
In all, about 6,200 compounds went through this assay and about 2,900 (47%) were called active. Cut-off read from the data, not from the text of the source: active = inhibition above about 50%; inactive = the rest. The set was probably picked from earlier hits. Some of the results follow.

Assay: Mycobacterium tuberculosis growth inhibition, primary screen (AID 1259343)
Conditions: inhibition: at 10 µM, stronger effect = higher value; outcome: 10 uM

With `O=C(Nc1ccc(Cl)nc1)N1CCC(COCc2ccccc2)C1` (centres undefined) as the compound, how does the inhibition read?
The inhibition was 95% (active).

For `Cc1ccc(Cl)cc1N1CCN(Cc2nc(C3CC3)no2)CC1`, which inhibition is on record?
The inhibition was -5.02% (inactive).

For `CC(=O)c1cccc(CN2CCC(C(=O)Nc3cccc(-c4cccc(F)c4)c3)CC2)c1`, which inhibition is on record?
The inhibition was 69% (active).

Which inhibition does the source give for `CC(C)N=C1NN=C(c2c[nH]c3ccccc23)C(c2ccccc2)S1` (centres undefined) here?
The inhibition was 2.32% (inactive).

For `CCOC(=O)C(C#N)=CNc1nc2c(s1)CC(C)CC2` (centres undefined), which inhibition is on record?
The inhibition was 23.7% (inactive).

Which inhibition does the source give for `NC(=S)N=Nc1ccc(NN=C(N)N)cc1` here?
Its inhibition is 101% (active).

Which inhibition does the source give for `CCc1cc(=O)[nH]c(-n2nc(C)cc2NC(=O)C(C)C)n1` here?
Its inhibition is 101% (active).

With `COc1ccc(NC(=O)c2sc(=O)n(Cc3ccc(C)cc3)c2C)cc1` as the compound, how does the inhibition read?
Its inhibition is 79.5% (active).

With `Nc1cnn(Cc2ccc(Br)cc2)c1` as the compound, how does the inhibition read?
The inhibition was 94.8% (active).

Which inhibition does the source give for `CC(CCc1ccccc1)NC(=O)NCCC1CCCC1` (centres undefined) here?
The inhibition was -6.93% (inactive).

With `O=c1oc2ccc(O)cc2s1` as the compound, how does the inhibition read?
Its inhibition is 83.8% (active).

Which inhibition does the source give for `Cc1cc(=O)[nH]c(-n2nc(C)cc2NC(=O)C(C)(C)Oc2ccc(Cl)cc2)n1` here?
The inhibition was 101% (active).

Which inhibition does the source give for `CCN1CC(CN(C)C(=O)Nc2nc3ccccc3s2)Oc2ccccc21` (centres undefined) here?
Its inhibition is 12.4% (inactive).

For `COC(=O)c1ccc(CN(Cc2sccc2C)C2CC2)o1`, which inhibition is on record?
Its inhibition is 98.5% (active).

Which inhibition does the source give for `COc1ccc(NCc2nn(CC(=O)c3ccc(Br)cc3)c3[n+]2CCCCC3)cc1` here?
The inhibition was 17.7% (inactive).

For `CN(Cc1cccs1)C(=O)c1cc2c(cc1O)CCCC2`, which inhibition is on record?
Its inhibition is 67.8% (active).

With `CC(=O)Nc1ccc(OC/C=C/c2ccccc2)cc1` as the compound, how does the inhibition read?
The inhibition was 87.3% (active).

Which inhibition does the source give for `CCCc1nnc(-c2cc3ccccc3n2C)o1` here?
Its inhibition is 69% (active).

With `O=C(O)c1ccc2c(c1)CCN2C(=O)c1cnn(-c2ccccc2)c1` as the compound, how does the inhibition read?
The inhibition was 15.4% (inactive).

Which inhibition does the source give for `Cc1cccc(CSc2ncnc3c2nnn3Cc2ccc(F)cc2)c1` here?
The inhibition was 15.2% (inactive).

For `CCC(=O)O[C@H]1CCC2C3CCc4cc(O)ccc4C3CC[C@@]21C` (some centres undefined), which inhibition is on record?
The inhibition was 46.7% (inactive).

For `CCOC(=O)CC(=O)CSc1nc(-c2cccc(C)c2)ns1`, which inhibition is on record?
The inhibition was 82.2% (active).

Which inhibition does the source give for `CC1Cc2cc(-c3cc(CC(=O)NCc4ccco4)no3)ccc2O1` (centres undefined) here?
The inhibition was 92.3% (active).

For `O=C(Cn1ncc(Cl)c(Cl)c1=O)c1ccc2c(c1)CCC2`, which inhibition is on record?
The inhibition was 82.8% (active).

For `CN(CCC1CCCCC1)C(=O)Nc1ccsc1`, which inhibition is on record?
The inhibition was 48.9% (inactive).

With `Cc1nc(-n2nc(-c3ccco3)cc2NC(=O)COc2ccc(F)cc2)[nH]c(=O)c1C` as the compound, how does the inhibition read?
Its inhibition is 100% (active).

With `CCc1ccc(N2C(=O)/C(=C/c3cc(C)n(-c4ccc(C(=O)O)cc4)c3C)C(=O)NC2=S)cc1` as the compound, how does the inhibition read?
Its inhibition is 34.2% (inactive).

With `O=C(c1cc(Br)cc(Br)c1)N1CCCCCC1` as the compound, how does the inhibition read?
The inhibition was -4.59% (inactive).

Which inhibition does the source give for `O=C1N(c2ccc(Cl)cc2)C(c2ccc3c(c2)OCO3)C1(F)F` (centres undefined) here?
The inhibition was 78.8% (active).

With `O=C(Nc1ccc(Oc2ccccc2F)cc1)C1CCN(C(=O)CCc2ccccc2)CC1` as the compound, how does the inhibition read?
Its inhibition is 90.6% (active).

With `Cc1cc(N2CCCC2)ccc1NC(=O)c1cccc(NC(=O)OC(C)(C)C)c1` as the compound, how does the inhibition read?
The inhibition was 20.1% (inactive).

For `CCOc1ccc(OCCOCCOc2ccccc2)cc1`, which inhibition is on record?
The inhibition was 92.7% (active).

With `O=C(NCCC12CC3CC(CC(C3)C1)C2)c1ccc2c(=O)n3c(nc2c1)CCCCC3` as the compound, how does the inhibition read?
The inhibition was 67% (active).

Which inhibition does the source give for `Cc1sc(NC(=O)c2ccc3c(c2)CC(C)N3S(C)(=O)=O)nc1-c1ccc(F)cc1` (centres undefined) here?
The inhibition was 44.9% (inactive).
